# Measured values: PubChem BioAssay (NCI)
# Several values for one entry are separate records, joined by “and”; a condition that tells them apart may be missing. Identical values can stand only once. The panel holds about 83,000 compounds, 20% with a hit somewhere; the sample as a whole holds those more often.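 Each cell line was grown in a 96-well plate and treated with one concentration of compound for 48 hours. Values below 10 were considered active.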 Unmarked numbers belong to inactive results. Activity calls are given as the source filed them.
# Test system: SK-MEL-28 melanoma
# Test: NCI-60 one-dose screen, 48 h (100 = growth as untreated, 0 = no growth, -100 = all killed)
# Conditions: 10 µM
# Description: Growth inhibition of the SK-MEL-28 human tumor cell line is measured as a screen for anti-cancer activity. Cells are grown in 96 well plates and exposed to the test compound for 48 hours. Compounds are tested at a single concentration, which is 10^-5 M for most compounds. The reported endpoint is percent growth (GI% or GIPRCNT), where numbers from 0 - 100% represent growth inhibition, and numbers from -100% - 0 represent cell death. For example, a value of 40 represents 60% growth inhibition. A value of 0 means no net growth occurred over the course of the experiment. A value of -40 indicates 40% of cells at the beginning of the experiment died by the end of the experiment. A value of -100 means all cells are dead at the end of the experiment.
# NCI-60 Human Tumor Cell Lines Screen was performed using the standard one-dose NCI protocol, which is described in more detail at https://dtp.cancer.gov/discovery_development/nci-60/default.htm.
# Compounds with GIPRCNT values below 10 were considered active. Activity score was based on GIPRCNT using the following formula: […]
# Score is 0 for GIPRCNT values of 100 or above, 50 for GIPRCNT values of 0, and 100 for GIPRCNT values of -100.
row,SMILES,growth
1,O=C(Nc1c(Cl)cccc1Cl)Oc1cccc2cccnc12,73.9%
2,O=C(O)c1c(Cl)c(Cl)c(Cl)c(Cl)c1-c1c2cc(I)c(=O)c(I)c-2oc2c(I)c(O)c(I)cc12,105% and 327% and 108%

# Same assay, conditions: 10 µM unless noted
row,SMILES,growth
1,C=C(Cl)C(=NC(C)(C)C)Nc1ccccc1C,98.4%
2,Cc1ccc(C(=Nc2ccccc2)N=P(c2ccccc2)(c2ccccc2)c2ccccc2)cc1,-48.6% (active)
3,N#CSCC(=O)c1ccc(Cl)cc1,73.4%
4,O=C(Oc1cccc2cccnc12)c1ccccc1,82.4% and 103%
5,COc1ccccc1/C=C\C(=O)c1ccccc1,94.9%
6,O=C(Nc1cccc(Br)c1)Oc1ccc(Cl)c2cccnc12,25% [100 µM]
7,COC(=O)c1nc(=S)[nH]c(C(=O)OC)c1C(=O)c1ccc2ccccc2c1,106%
8,CCOC(=O)/C(=C\c1ccc(-c2ccccc2)cc1)C(C)=O,99.1%
9,O=C(/C=C/C=C/c1ccccc1)c1ccco1,123%
10,CC(=O)ON=C1C=CC(=C(C#N)c2ccccc2)C=C1,55.5%
11,O=C(/C=C/c1cccc(Cl)c1)c1ccccc1,114% and 109%
12,CCCCCCCCCCCCCCCC[N+](C)(CCO)Cc1cnc[nH]1 (stereo not given),-43.2% (active)
13,CCC(c1cccc(O)c1)C(CC)c1cccc(O)c1 (stereo not given),63.2%
14,Cc1ccc(N=C=C(c2ccccc2)c2ccccc2)cc1,106%
15,C[n+]1c(/C=C/c2ccc([N+](=O)[O-])cc2)ccc2ccccc21,121%
16,Nc1ncnc2c1ncn2C1OC(CO)C(O)C1O (stereo not given),116% and 124% and 125%
17,CN(C)c1ccc(N=Nc2cccc3ccccc23)cc1,103%
18,CCOC(=O)/C=C/c1ccc([N+](=O)[O-])o1,26.4%

row,SMILES,growth
1,c1ccc2c(c1)Nc1cc3ccccc3cc1N2,83.3%
2,N#CSCc1c(Cl)cccc1Cl,56.2%
3,COC(=O)Nc1nc2ccc(C(=O)c3ccccc3)cc2[nH]1,48.9% and 61.5% and 55.6%
4,Cn1c2ccccc2c2nnc(N/N=C/c3ccccn3)nc21,18.5%
5,Oc1c(Cl)c2ccccc2c2ccccc12,108%
6,CNc1ccc(N)cc1,140%
7,CCC1OC(OC)C=CC1=O (stereo not given),106%
8,O=C1c2ccccc2C(=O)N1c1ccccc1,115%
9,CC1(C)CC([P+](c2ccccc2)(c2ccccc2)c2ccccc2)=NN1,67.9%
10,O=C(Nc1ccccc1)c1cc(Cl)ccc1O,55.7%
11,CNc1ccc2c(c1)c1ccccc1n2C,117%
12,COc1ccccc1OC(=O)Oc1ccccc1OC,110% and 106%
13,CC1SC(=S)N(c2ccc(Cl)cc2)C1=O (stereo not given),210% and 104%
14,COc1cc(/C=C/C(C)=O)ccc1O,112% and 103%
15,O=C1c2ccccc2C(=O)c2sc(Nc3ccc(Cl)cc3)nc21,-9.35% (active)
16,O=C1N[C@H]2[C@H](CS[C@H]2CCCCC(=O)N(CCP(c2ccccc2)c2ccccc2)CCP(c2ccccc2)c2ccccc2)N1,99.7%
17,NC(=S)N/N=C/c1ccc(Cl)s1,108%
18,O=C(/C=C\c1ccccc1)N1c2ccccc2CC1c1c[nH]c2ccccc12 (stereo not given),88.8%

# Same assay, conditions: 100 µM
row,SMILES,growth
1,O=C(Nc1c(Cl)cccc1Cl)Oc1cccc2cccnc12,38.5%
2,O=C(O)c1c(Cl)c(Cl)c(Cl)c(Cl)c1-c1c2cc(I)c(=O)c(I)c-2oc2c(I)c(O)c(I)cc12,-55.7% (active)
